The sequences below were run on PPARg:RXRa (NR concentration 180 nM, RXRa partner concentration 90 nM) (assay: PBM binding z-score (relative to random genomic background probes); higher = stronger binding; sequences stand for … in GC…GCGATTGACAGCGTAGAATGAAGG).
In short: (§1)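 Ligand-free nuclear receptor dimers were applied to custom Agilent 4×180K protein-binding microarrays whose double-stranded probes carried direct-repeat seeds, single-nucleotide variants, half-site ablations and random human genomic background sequences in 34-nt variable regions. Incubation lasted 1 h. Binding z-scores were computed against the random background probes from regression-normalized fluorescence.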

First: CCATGTAGGTTAAGGGGGTCATTCAGTTTGAAAG
Second: TCGATTAGGTTACGGGGGCATTCAGGGATGAAGA
The PBM binding z-score of the first is higher: 7.38 for the first, 5.21 for the second.

Going from CCGAGTAGGTTACGAGGGGGCATTCTGTGCGAAT to TCGACTAGGTTACGGGGGCATTCAGGGATGAAGA, the PBM binding z-score rises from 2.22 to 6.51.

Going from TCGAGTACGTTACGGGGGCATTCAGGGATGAAGA to TTGAGTAGGTTACGGGGGCATTCAGGGATGAAGA, the PBM binding z-score rises from 0.609 to 7.11.

Compared with TCGAGTAGGTTCCGGGGGCATTCAGGGATGAAGA, CCGGGTAGGTTACGAGGGGGCATTCAGTGCGAAT is higher in PBM binding z-score: 0.485 for the first, 1.6 for the second.

Going from CTATGTAGGTTAAGGGGGTCACTCAGTTTGAAAG to CTATGTAGGTTAAGGGGGTCATTCTGTTTGAAAG, the PBM binding z-score falls from 8.64 to 8.35.

Compared with CTATGTAAGTTAAGGGGGTCATTCAGTTTGAAAG, CTATGCAGGTTAAGGGGGTCATTCAGTTTGAAAG is higher in PBM binding z-score: 3.92 for the first, 5.77 for the second.

Going from CCGAGTAGGTTACGAGGGGGTATTCAGTGCGAAT to TCGAGGAGGTTACGGGGGCATTCAGGGATGAAGA, the PBM binding z-score rises from 1.8 to 6.77.

Going from CTATGTAGGTTGAGGGGGTCATTCAGTTTGAAAG to CCGAGTAGGTTACAAGGGGGCATTCAGTGCGAAT, the PBM binding z-score falls from 4.5 to 2.25.

Compared with CTACGTAGGTTAAGGGGGTCATTCAGTTTGAAAG, CCGAGTAGGTTACGAGGCGGCATTCAGTGCGAAT is lower in PBM binding z-score: 4.41 for the first, 0.984 for the second.

Going from CCGAGTAGGTTATGAGGGGGCATTCAGTGCGAAT to TCGAGTCGGTTACGGGGGCATTCAGGGATGAAGA, the PBM binding z-score falls from 1.69 to 1.46.

First: TCGAGTAGGTTACGGGGGGATTCAGGGATGAAGA
Second: CCGAGTAGGTTACGATGGGGCATTCAGTGCGAAT
The PBM binding z-score of the first is higher: 5.11 for the first, 0.775 for the second.

First: TCGAGTAGGTTACCGGGGCATTCAGGGATGAAGA
Second: TCGAGTAGGTTACGGGGGCAGTCAGGGATGAAGA
The PBM binding z-score of the first is lower: 2.79 for the first, 4.99 for the second.

Compared with TCGAGTAGGTTGCGGGGGCATTCAGGGATGAAGA, CTATGTAGGTTAAGGGGGTCGTTCAGTTTGAAAG is higher in PBM binding z-score: 0.862 for the first, 7.56 for the second.

Compared with CCGAGTGGGTTACGAGGGGGCATTCAGTGCGAAT, CTATTTAGGTTAAGGGGGTCATTCAGTTTGAAAG is higher in PBM binding z-score: 1.75 for the first, 7.22 for the second.

Compared with CCGAGTAGGTTACGAAGGGGCATTCAGTGCGAAT, TCGAGTAGGTTACGGGGGCATTCCGGGATGAAGA is higher in PBM binding z-score: 1.04 for the first, 5.89 for the second.

Compared with TCGAGTAGGTTAAGGGGGCATTCAGGGATGAAGA, CTATATAGGTTAAGGGGGTCATTCAGTTTGAAAG is higher in PBM binding z-score: 5.19 for the first, 8.85 for the second.

First: CTATGTAGGTTAAGGGGGGCATTCAGTTTGAAAG
Second: CCGAGTAGGTTAGGAGGGGGCATTCAGTGCGAAT
The PBM binding z-score of the first is higher: 8.88 for the first, 1.74 for the second.

First: TCGAGTAGGCTACGGGGGCATTCAGGGATGAAGA
Second: CTATGTAGGGTAAGGGGGTCATTCAGTTTGAAAG
The PBM binding z-score of the first is lower: 1.6 for the first, 8.15 for the second.

First: CTATGTAGGTTATGGGGGTCATTCAGTTTGAAAG
Second: CTGTGTAGGTTAAGGGGGTCATTCAGTTTGAAAG
The PBM binding z-score of the first is higher: 8.27 for the first, 6.19 for the second.

In the case of CCGAGTTGGTTACGAGGGGGCATTCAGTGCGAAT, the PBM binding z-score is reported as -0.0841.

Each sequence was assayed on PPARg:RXRa 270nM:90nM, anti-RXR (NR concentration 270 nM, RXRa partner concentration 90 nM) in the same assay as above.
In short: as §1

First: CCATGTAGGTTAAGGGGGTCATTCAGTTTGAAAG
Second: TCGATTAGGTTACGGGGGCATTCAGGGATGAAGA
The PBM binding z-score of the first is higher: 7.13 for the first, 5.33 for the second.

First: CCGAGTAGGTTACGAGGGGGCATTCTGTGCGAAT
Second: TCGACTAGGTTACGGGGGCATTCAGGGATGAAGA
The PBM binding z-score of the first is lower: 3.46 for the first, 5.97 for the second.

Going from TCGAGTACGTTACGGGGGCATTCAGGGATGAAGA to TTGAGTAGGTTACGGGGGCATTCAGGGATGAAGA, the PBM binding z-score rises from 1.72 to 6.44.

Compared with TCGAGTAGGTTCCGGGGGCATTCAGGGATGAAGA, CCGGGTAGGTTACGAGGGGGCATTCAGTGCGAAT is higher in PBM binding z-score: 2.22 for the first, 2.96 for the second.

Going from CTATGTAGGTTAAGGGGGTCACTCAGTTTGAAAG to CTATGTAGGTTAAGGGGGTCATTCTGTTTGAAAG, the PBM binding z-score falls from 7.98 to 7.68.

Going from CTATGTAAGTTAAGGGGGTCATTCAGTTTGAAAG to CTATGCAGGTTAAGGGGGTCATTCAGTTTGAAAG, the PBM binding z-score rises from 5.21 to 6.3.

Going from CCGAGTAGGTTACGAGGGGGTATTCAGTGCGAAT to TCGAGGAGGTTACGGGGGCATTCAGGGATGAAGA, the PBM binding z-score rises from 3.05 to 5.92.

Compared with CTATGTAGGTTGAGGGGGTCATTCAGTTTGAAAG, CCGAGTAGGTTACAAGGGGGCATTCAGTGCGAAT is lower in PBM binding z-score: 5.93 for the first, 3.68 for the second.

First: CTACGTAGGTTAAGGGGGTCATTCAGTTTGAAAG
Second: CCGAGTAGGTTACGAGGCGGCATTCAGTGCGAAT
The PBM binding z-score of the first is higher: 5.7 for the first, 1.28 for the second.

Going from CCGAGTAGGTTATGAGGGGGCATTCAGTGCGAAT to TCGAGTCGGTTACGGGGGCATTCAGGGATGAAGA, the PBM binding z-score falls from 3.12 to 2.62.

Compared with TCGAGTAGGTTACGGGGGGATTCAGGGATGAAGA, CCGAGTAGGTTACGATGGGGCATTCAGTGCGAAT is lower in PBM binding z-score: 4.06 for the first, 1.01 for the second.

First: TCGAGTAGGTTACCGGGGCATTCAGGGATGAAGA
Second: TCGAGTAGGTTACGGGGGCAGTCAGGGATGAAGA
The PBM binding z-score of the first is lower: 2.86 for the first, 5.02 for the second.

Going from TCGAGTAGGTTGCGGGGGCATTCAGGGATGAAGA to CTATGTAGGTTAAGGGGGTCGTTCAGTTTGAAAG, the PBM binding z-score rises from 2.72 to 7.03.

Going from CCGAGTGGGTTACGAGGGGGCATTCAGTGCGAAT to CTATTTAGGTTAAGGGGGTCATTCAGTTTGAAAG, the PBM binding z-score rises from 2.54 to 7.14.

First: CCGAGTAGGTTACGAAGGGGCATTCAGTGCGAAT
Second: TCGAGTAGGTTACGGGGGCATTCCGGGATGAAGA
The PBM binding z-score of the first is lower: 1.55 for the first, 5.67 for the second.

Going from TCGAGTAGGTTAAGGGGGCATTCAGGGATGAAGA to CTATATAGGTTAAGGGGGTCATTCAGTTTGAAAG, the PBM binding z-score rises from 5.78 to 8.04.

First: CTATGTAGGTTAAGGGGGGCATTCAGTTTGAAAG
Second: CCGAGTAGGTTAGGAGGGGGCATTCAGTGCGAAT
The PBM binding z-score of the first is higher: 7.37 for the first, 2.65 for the second.

Going from TCGAGTAGGCTACGGGGGCATTCAGGGATGAAGA to CTATGTAGGGTAAGGGGGTCATTCAGTTTGAAAG, the PBM binding z-score rises from 2.51 to 7.52.

Compared with CTATGTAGGTTATGGGGGTCATTCAGTTTGAAAG, CTGTGTAGGTTAAGGGGGTCATTCAGTTTGAAAG is lower in PBM binding z-score: 7.54 for the first, 6.47 for the second.

In the case of CCGAGTTGGTTACGAGGGGGCATTCAGTGCGAAT, the PBM binding z-score is reported as 0.784.

Reference: the supplement of paper PMC6555819
